Source: PubChem BioAssay AID1851 (National Center for Advancing Translational Sciences (NCATS), 2009)
Among all 16,000 compounds or so, about 5,700 (36%) were called active. About 24% were inconclusive and are not listed. Some of the results follow. Unmarked numbers belong to inactive results. Calls come from the whole dose curve; as a rule, active = well fitted curve in the direction sought with a large enough effect; inconclusive = small, poorly fitted or top-dose-only effect, or effect the other way; inactive = no such curve, though single readings can be large or run the other way.

What follows are molecules tested against Cytochrome P450 1A2 (Homo sapiens) (UniProt P05177) (assay: Cytochrome panel assay with activity outcomes). Conditions: recombinant CYP, pro-luciferin dealkylation, luminescence, p450-cyp1a2; series mostly up to 57.1 µM; activity, negative = inhibition: at the top concentration.
% is set by controls: 0 for no effect and ±100 for the full control effect.

Cytochrome P450 1A2 (Homo sapiens), sequence (P05177 whole entry, looked up): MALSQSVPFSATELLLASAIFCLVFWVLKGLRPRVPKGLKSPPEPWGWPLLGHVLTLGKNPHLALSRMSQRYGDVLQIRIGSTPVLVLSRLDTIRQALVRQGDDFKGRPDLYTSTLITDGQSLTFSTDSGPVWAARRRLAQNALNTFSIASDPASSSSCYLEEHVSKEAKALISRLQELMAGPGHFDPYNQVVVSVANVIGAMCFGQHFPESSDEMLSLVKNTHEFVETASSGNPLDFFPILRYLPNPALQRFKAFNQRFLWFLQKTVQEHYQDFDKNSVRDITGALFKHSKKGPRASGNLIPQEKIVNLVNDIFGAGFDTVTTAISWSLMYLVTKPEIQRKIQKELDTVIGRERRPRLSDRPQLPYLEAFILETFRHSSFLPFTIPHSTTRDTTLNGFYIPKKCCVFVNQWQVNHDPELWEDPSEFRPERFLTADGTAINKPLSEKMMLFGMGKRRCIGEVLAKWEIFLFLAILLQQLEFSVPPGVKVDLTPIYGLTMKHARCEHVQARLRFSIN

| Structure (SMILES) | activity, negative = inhibition | AC50 |
| --- | --- | --- |
| COc1ncc2nc(C)c(=O)n(-c3ccccc3)c2n1 |  | 5.01 µM (active) |
| C/C(=N\Nc1ccc([N+](=O)[O-])cc1)c1cccc(N)c1 |  | 1.26 µM (active) |
| O=C1C[C@@H](O)[C@@H](O)[C@@H]2[C@H]3C(=O)N(c4ccc(F)cc4F)C(=O)[C@@H]3CC[C@@H]12 | -7.03% [at 11.4 µM] |  |
| N#Cc1c(-c2cccs2)nc(SCC(=O)c2cccs2)[nH]c1=O |  | 8.91 µM (active) |
| Cn1cc(-c2nc3cncnc3n(CCN)c2=O)c2ccccc21 |  | 6.31 µM (active) |
| COCC(=O)N1CCC2(CC1)CCN(c1ccccn1)CC2 |  | inactive |
| Cc1cc(C)n(-c2nc(SCCN(C)C)c3c4c(sc3n2)CCCC4)n1 |  | 14.1 µM (active) |
| COc1cccc(CSc2nnc(C(F)(F)F)n2Cc2ccc(F)cc2)c1 |  | 11.2 µM (active) |
| O=C(CSc1nc2ccccc2c(=O)n1NC(=O)Cc1ccccc1)NCc1ccccc1Cl |  | 15.8 µM (active) |
| CC1CCN(C(=O)CSc2nc3cccnc3n2C)CC1 |  | 20 µM (active) |
| COc1ccc(C(=O)NCC(c2ccc(F)cc2)N2CCOCC2)cc1S(=O)(=O)N1CCCC1 (stereo unspecified) |  | 10 µM (active) |
| C[C@@H]1C[C@@H]2[C@H]3CCC4=CC(=O)C=C[C@]4(C)[C@]3(F)[C@@H](O)C[C@@]2(C)[C@@]1(O)C(=O)CO |  | inactive |
| Cc1ccc(NS(=O)(=O)c2ccccc2Cl)c2c1CC(C)(C)O2 |  | 1.26 µM (active) |
| COc1ccc(Oc2ncc3nc(C)c(=O)n(Cc4cccs4)c3n2)cc1 |  | 10 µM (active) |
| CO[C@@H](NC(N)=O)C(=O)O | -6.36% [at 2.29 µM] |  |
| COCCNC(=O)COc1ccc(OCCNC[C@@H](O)COc2ccccc2)cc1 | -35.6% |  |
| COc1ccc(-c2nnc3n2N=C(C)CS3)cc1 |  | 1.41 µM (active) |
| NC(=O)CN1CCOCCOCCOCCOCCOCC1 | -6.19% |  |
| O=C(NCc1ccccc1Cl)c1ccc2c(=O)n(CCCN3CCCC3=O)c(=S)[nH]c2c1 |  | inactive |
| CCOC(=O)CNC(=O)c1cccnc1 | -19.8% |  |
| CCC(NC(=O)c1ccccc1NC(=O)c1ccco1)C(=O)NC1CCCCC1 (stereo unspecified) | -16.4% |  |
| Cc1ccc(Cl)cc1-n1c(=O)cc(N2CC(C)OC(C)C2)[nH]c1=O (stereo unspecified) | -1.42% |  |
| C[n+]1cn(CC(O)COCc2ccccc2)c2ccccc21 (stereo unspecified) | -13% |  |
| Clc1ccc(-n2nnnc2CN2CCOCC2)cc1 |  | 7.08 µM (active) |
| COc1ccc(-c2nn(-c3ccccc3)cc2/C=N/NC(=O)c2ccc(Br)o2)cc1 | -27.3% |  |
| CCOC(=O)C1CCCN(C(=O)c2sc3nc(-c4ccc(OC)cc4)cn3c2C)C1 (stereo unspecified) |  | 20 µM (active) |

| Structure (SMILES) | activity, negative = inhibition | AC50 |
| --- | --- | --- |
| CC(Oc1ccc(O)cc1)(P(=O)(O)O)P(=O)(O)O | 8.37% |  |
| COc1ccc(OC)c(Nc2nc(-c3sc(NC(=O)c4ccccc4)nc3C)cs2)c1 | -16% |  |
| CC1(C)[C@@H]2CC[C@]1(C)[C@@H](OC(=O)CSC#N)C2 | -18.3% [at 2.29 µM] |  |
| O=C1[C@@H]2C=CC=CC2=NC(=S)N1CCN1CCC(=C(c2ccc(F)cc2)c2ccc(F)cc2)CC1 | -5.13% |  |
| COc1ccc(NC(=O)N(C2CCCCC2)C(C)c2cccnc2)c(OC)c1 (stereo unspecified) |  | 14.1 µM (active) |
| O=C(c1csnn1)N1CCC2(CC1)CN(c1ccncc1)C2 | 1.41% |  |
| COc1ccccc1CN1CCC2(CC1)CCN(C(=O)c1cccn1C)CC2 | -12.2% |  |
| O=C(NC(=S)Nc1ccc2c(c1)OCO2)c1ccccc1 |  | 2.82 µM (active) |
| c1ccc([P+](CC[P+](c2ccccc2)(c2ccccc2)c2ccccc2)(c2ccccc2)c2ccccc2)cc1 | -7.8% [at 11.4 µM] |  |
| CN(Cc1ccco1)c1nc(-c2ccccc2C(F)(F)F)nc2ccccc12 |  | 2 µM (active) |
| O=C(COc1ccc2ccccc2c1Br)NNC(=O)Nc1ccccc1 |  | 5.62 µM (active) |
| Cc1ccc(CCN2CC(C(=O)NCCN3CCOCC3)CC2=O)cc1 (stereo unspecified) | -19.1% |  |
| OC(COCC1COc2ccccc2O1)CN1CCc2ccccc2C1 (stereo unspecified) |  | 5.01 µM (active) |
| CCCC/C=C/C(NC(=O)Oc1cccc(C(F)(F)F)c1)c1ccccc1 (stereo unspecified) |  | 2.51 µM (active) |
| C[n+]1cc(-c2ccccc2)n2c1CCCCC2 | 9.49% |  |
| N=c1ccn2c(n1)O[C@H]1[C@@H](OP(=O)(O)O)[C@H](CO)O[C@H]12 | -3.14% [at 2.29 µM] |  |
| Cc1ccc(NC(=O)CC2CS(=O)(=O)CC2CC(=O)Nc2ccc(C)c(C)c2)cc1C (stereo unspecified) | -2.75% |  |
| Clc1cc2c(c(CSC3=NCN(CC4CC4)CN3)c1)OCOC2 |  | 3.16 µM (active) |
| Clc1ccc(Cn2c(-c3cccnc3Cl)nc3ccccc32)c(Cl)c1 |  | 12.6 µM (active) |
| O=S(=O)(NCc1cc(-c2ccccc2Cl)no1)c1ccccc1 |  | 7.08 µM (active) |
| COc1cc(C(=O)Nc2ccc(-c3nnc(-c4ccco4)o3)cc2)cc(OC)c1OC | 14.3% |  |
| CCNc1ncc2nc(-c3ccc(OC)cc3)c(=O)n(-c3ccc(OC)cc3)c2n1 | -17.8% |  |
| CC(=O)N1CCC2(CC1)CN(C(c1ccccc1)c1ccccc1)C2 | 1.33% |  |
| CCCCN1C2=NCCCN2c2ccccc21 |  | 25.1 µM (active) |
| CCCCCCCCC(=O)N/N=C/c1cccc(Br)c1 |  | 0.891 µM (active) |
